Assay results: PubChem BioAssay AID686978 (National Center for Advancing Translational Sciences (NCATS), 2013)
Several values for one entry are separate records, joined by “and”; a condition that tells them apart may be missing. Equal values may be shown once. Screen size: about 420,000 compounds; about 64,000 (15%) were called active. Not shown: some 27% with an inconclusive outcome. Calls follow the shape of the dose curve; as a rule, active = well fitted inhibition curve with a large enough effect; inconclusive = small, poorly fitted or top-dose-only effect; inactive = flat fitted curve, though single readings scatter. The list is a sample of the results. Entries that show only a call come without a potency.

Experiment: qHTS for Inhibitors of human tyrosyl-DNA phosphodiesterase 1 (TDP1): qHTS in cells in absence of CPT; also: nearly all actives have a fitted effect of over 55% in size
Conditions: DT40 Tdp1-/- hTDP1 cells, no CPT, ATP luminescence, 48 h; activity change, negative = growth inhibition: at 46.2 µM (top of the series)
How it was run: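 Chicken DT40 Tdp1-/- cells stably complemented with human TDP1 were seeded at 400 cells/well with DMSO in place of 20 nM camptothecin. After compound pinning, cells grew at least 48 hr at 37 °C; viability read by CellTiter-Glo luminescence.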
Potency is read from the fitted curve at half-maximal effect.

Structure (SMILES) | Potency
CCc1ccc(S(=O)(=O)N/N=C\c2ccc([N+](=O)[O-])o2)cc1 | 16.4 µM (active)
CC(=O)Nc1ccc(NC(=O)CCN2C(=O)C3CC=CCC3C2=O)cc1 (centres undefined) | inactive
CC1(C)CC(=O)C(C=NCCN2CCN(C(=S)Nc3cccc(Cl)c3)CC2)=C(O)C1 | inactive
CCc1ccc(S(=O)(=O)c2nnn3c2nc(NCc2ccccc2OC)c2cc(Cl)ccc23)cc1 | inactive
CCOC(=O)C1CCCN(C(=O)Cn2ncc3c(=O)oc4ccc(C)cc4c32)C1 (centres undefined) | inactive
CC(=O)C1(C)N(O)C(C)(C)C(c2cccs2)=[N+]1[O-] (centres undefined) | inactive
CC(C)C(NS(=O)(=O)c1cccs1)C(=O)Nc1nc(C(C)(C)C)cs1 (centres undefined) | 23.1 µM (active)
CCOC(=O)c1c(S(=O)(=O)N2CCC(C(=O)NCc3ccccc3OC)CC2)c(C)n(C)c1C | inactive
O=C(O)CSCNC(=O)CC12CC3CC(CC(C3)C1)C2 | inactive
Cc1cccc(C(=O)Nc2ccc(Oc3cnccn3)cc2)c1 | inactive
COc1ccc(/C=C/C(=O)OCC(=O)NCc2cccs2)cc1OC | inactive
CC1(C)CC(=O)C=C(NC2CC(C)(C)NC(C)(C)C2)C1 | inactive
CC(C)=CCC/C(C)=C/CC/C(C)=C/CC/C(C)=C/CO | inactive
COCCCNC(=O)CNC(=O)c1nn(-c2ccc(OC)cc2)c(=O)c2ccccc12 | inactive
CC(C)C(=O)NC(C)c1nnc2n1CCN(Cc1cccc3ncccc13)CC2 (centres undefined) | inactive
O=C(Nc1ccc(Br)cn1)c1ccc([N+](=O)[O-])o1 | 5.17 µM (active)
CC(C)Cc1nnc(NC(=O)CCc2ccccc2)s1 | inactive
COc1cc(C(=O)NCC(c2ccco2)N2CCCC2)ccc1OCc1ccccc1 (centres undefined) | inactive
CCC(=O)Nc1ccc(C)cc1-c1nc2ccccc2n(Cc2ccccc2)c1=O | inactive
Cc1ccnc(NS(=O)(=O)c2ccc(NC(=O)c3oc4ccc(F)cc4c3C)cc2)n1 | inactive
Cc1ccccc1-c1nc2cc(NC(=O)c3cccc(OCCC(C)C)c3)ccc2o1 | 5.17 µM (active)
Cc1ccc(OCC(=O)NNC(=S)NCc2ccccc2)cc1 | inactive
CCCCCCCCCCOC(=O)C[N+](C)(C)CC1CCCCC1O (centres undefined) | inactive
CCO[C@H]1OC(C(=O)N2CCCCCCC2)=C[C@@H](c2ccc(C(F)(F)F)cc2)[C@@H]1CCCO | 20.6 µM (active)
CCc1ccc(CN(C)C(C)C(=O)Nc2ccc(S(=O)(=O)N3CCCC3)cc2)cc1 (centres undefined) | 16.4 µM (active)
CCn1cc(C(=O)N(C)Cc2ccccc2)c(=O)c2cc(S(=O)(=O)N3CCCCCC3)ccc21 | inactive

Structure (SMILES) | Potency
CCCC(=O)Nc1nc2ccc(NC(=O)c3c(F)c(F)c(OC)c(F)c3F)cc2s1 | 0.651 µM (active)
C=CCNc1nnc(C)c2ccccc12 | inactive
COc1ccc2c(c1OC)C(=O)OC2c1c(O)nc(SC)n(-c2ccccc2)c1=O (centres undefined) | inactive
Cc1ccc(Cc2cnc(N)s2)o1 | inactive
COc1cc(OC)cc(C(=O)NCCCn2ccnc2)c1 | inactive
CC(C)CC1(C(=O)NCc2ccccn2)C=CCN1C(=O)c1ccccc1 (centres undefined) | inactive
NNC(=O)C1CC(O)CN1S(=O)(=O)c1ccc(Cl)cc1 (centres undefined) | inactive
CN1CCNC(=O)C1CC(=O)N1CC=C(c2ccc(F)cc2)CC1 (centres undefined) | inactive
Cc1ccnc(NC(=O)CCC(=O)N(CC(=O)NCc2ccccc2)Cc2ccco2)c1 | inactive
O=C(CSc1nnc(-c2ccoc2)o1)N1CCOCC1 | inactive
COCC(=O)N1CCc2ccc(NC(=O)c3ccccc3Cl)cc2C1 | inactive
O=C(c1ccccc1-c1ccccc1)N1CCOCC1 | inactive
COc1cccc(-c2cc(C(=O)N/N=C/c3ccc(OC)c(COC(C)=O)c3)c3ccccc3n2)c1 | 2.06 µM (active)
CCCCCC(=O)Nc1ccc(-c2cn3cccnc3n2)cc1 | inactive
Cc1ccccc1CN1CCC(CNC(=O)c2cc3ccc4cccnc4c3[nH]2)CC1 | 23.1 µM (active)
Cn1nccc1NS(=O)(=O)c1ccc(F)cc1 | inactive
CCn1cc(CN2CCCC(CNS(=O)(=O)Cc3ccccc3)C2)cn1 (centres undefined) | inactive
CC(=O)c1c(C)n(-c2ccc(C)cc2)c2ccc(O)cc12 | inactive
COCCNC(=O)COc1ccc(C)c(C)c1 | inactive
Cc1nnc(N2CCCC(C(=O)NCCN(C)C)C2)c2nn(-c3ccccc3)c(C)c12 (centres undefined) | inactive
Cc1ccc(NC(=O)NC(=O)N(C2CCCCC2)S(=O)(=O)c2ccccc2)cc1 | inactive
COCC1CCN(C(=O)C2CCC(=O)N(CC3CCCCC3)C2)CC1 (centres undefined) | inactive
O=S(=O)(c1ccc(Br)cc1)N1CCC(c2nc3ccccc3[nH]2)CC1 | 20.6 µM (active)
Cc1cc(=O)oc(C)c1C(=O)NCCN(C)Cc1ccccc1 | inactive
CSc1nnc(CNC(=O)c2ccccc2)n1-c1ccc(F)cc1 | inactive
CCCCNC(=O)CCn1c(=O)c2ccccc2n(Cc2cc(C)ccc2C)c1=O | inactive

Structure (SMILES) | Potency
Cc1cccc(-c2nc(Nc3ccc(O)cc3)c3ccccc3n2)c1 | 20.6 µM (active)
CC(C)NC(=S)NN=C1CCCCCCCCCCC1 | 13 µM (active)
CC1CCN(S(=O)(=O)c2ccc3[nH]c(=O)ccc3c2)CC1 | inactive
CC(=O)c1c(C)[nH]c(C(=O)OCC(=O)Nc2c(C)n(C)n(-c3ccccc3)c2=O)c1C | inactive
Cc1nc(SCC(=O)c2ccccc2)c([N+](=O)[O-])[nH]1 | inactive
COc1cccc(C(=O)Nc2cccnc2)c1OC | inactive
CCOC(=O)C1=C(N)N2C(=O)C(C)SC2=C(C(=O)OCC)C1c1cc(OC)c(OC)c(OC)c1 (centres undefined) | inactive
CC(C)c1ccc(Cn2c(COc3ccccc3)nc3ccccc32)cc1 | 20.6 µM (active)
Cc1cccc(C)c1NC(=O)COC(=O)c1ccccc1O | inactive
c1ccc(C(c2ccccc2)N2CCN(Cc3nnnn3C3CCCCC3)CC2)cc1 | 20.6 µM (active)
Cc1ccc2cc(C)c(N3CCC(C)CC3)nc2c1 | inactive
COC(=O)/C(=C1\Oc2ccc(C(C)(C)C)cc2S1)C(F)(F)F | inactive
COc1ccc(N(CC(=O)N2CCOCC2)S(=O)(=O)c2ccccc2)cc1Cl | inactive
CN(CCc1cn[nH]c1)C(=O)CC1C(=O)NCCN1Cc1cccc(Oc2ccccc2)c1 (centres undefined) | inactive
NS(=O)(=O)c1ccc2nc(NC(=O)CS(=O)(=O)c3ccc(F)cc3)sc2c1 | inactive
CC(C)C12CN3CC(C(C)C)(CN(C1)C3c1ccc(OCc3ccccc3)cc1)C2=O (centres undefined) | inactive
COC(=O)Cc1c(-c2[nH]c3ccccc3c2CC(=O)OC)[nH]c2ccccc12 | 14.6 µM (active)
Cc1ccc(Oc2nc(-c3ccccn3)nc3ccccc23)cc1 | 18.4 µM (active)
COC(C(=O)Nc1ccc(C(C)=O)cc1)c1ccccc1 (centres undefined) | inactive
O=C(CS(=O)(=O)c1ccccc1)Nc1ccc(S(=O)(=O)Nc2ccccn2)cc1 | inactive
COc1ccccc1CNc1ncnc2ccc(-c3c(C)noc3C)cc12 | 11.6 µM (active)
C/C(=C\c1ccco1)CN1CCC(N2CCC(C(=O)N3CCOCC3)CC2)CC1 | inactive
COc1ccc(C(C(=O)NC2CCCC2)N(CCCO)C(=O)Cn2nnc(-c3ccc(C)o3)n2)cc1 (centres undefined) | inactive
CCOC(=O)N1C(=O)C[C@](Sc2ccc(C)cc2)(C(=O)OC)[C@H]1c1ccccc1 | inactive
COC(=O)c1ccccc1NC(=O)CSc1ccccn1 | inactive
COc1cccc(N=c2oc3c(C)ncc(CO)c3cc2C(N)=O)c1 | inactive

Structure (SMILES) | Potency
COc1cc(-c2nnc(NC(=O)C3=COCCO3)o2)cc(OC)c1OC | inactive
CCCn1nc(Oc2nc(NC(C)C)nc(N(C)C)n2)ccc1=O | inactive
CC1CN(C(=S)Nc2ccc(S(N)(=O)=O)cc2)CC(C)O1 (centres undefined) | inactive
COc1cc(OC)c2c(c1)OC(=O)CC2c1cc(OC)c(OC)c(OC)c1 (centres undefined) | inactive
CC(C)C(C(=O)NCc1ccco1)N(CC1CCCO1)C(=O)CNS(=O)(=O)c1ccc(F)cc1 (centres undefined) | inactive
CCCCOC(=O)Nc1nccs1 | inactive
O=C(O)CSCC(=O)Nc1ccc(C(F)(F)F)cc1 | inactive
COCc1nnc(NC(=O)c2ccc3c(c2)OCO3)s1 | inactive
CCN(CC(=O)Nc1ccc(OC)cc1)C(=O)c1ccc(=O)n(Cc2ccccc2)n1 | inactive
COc1ccnc2c1c(=O)n(Cc1cccc(F)c1)c(=O)n2C | inactive
COc1ccc(-c2nnc(SC(C)C(=O)NC3CC3)o2)cc1 (centres undefined) | inactive
CCOc1ccc(CN2CCN(CCCc3ccccc3)C(CCO)C2)cc1 (centres undefined) | 20.6 µM (active)
CCOCCCNc1nc(-c2ccccc2)nc2ccccc12 | 14.6 µM (active)
O=C1CC[C@H](O)CCN1[C@H](CSc1ccc(Br)cc1)Cc1ccccc1 | 15.8 µM (active) and 16.4 µM (active)
O=c1c(-c2ccc(F)cc2)nc2cnc(N3CCOCC3)nc2n1-c1ccccc1 | inactive
Nc1nc2ncccn2c1-c1ccccc1 | inactive
CCCNC(=O)CN(Cc1ccccc1F)S(=O)(=O)c1ccc(C)cc1 | inactive
CCCCN1C(N)=NC[C@@H]1Cc1ccccc1 | 14.6 µM (active)
CS(=O)(=O)c1ccc(-c2nnc(NC(=O)c3ccc4c(c3)OCCO4)o2)cc1 | inactive
Oc1[nH]c2ccc(Br)cc2c1N=Nc1nn[nH]n1 | inactive
O=C(NC1(C(F)(F)F)N=C2SCCN2C1=O)c1ccco1 (centres undefined) | inactive
COc1ccccc1CNC(=O)COC(=O)CNS(=O)(=O)c1ccc(NC(C)=O)cc1 | inactive
CCOc1ccc(CCNC(=O)COC(=O)C2CCN(S(=O)(=O)c3ccccc3)CC2)cc1OCC | inactive
O=S(=O)(Nc1n[nH]c(C(F)(F)F)n1)c1ccccc1 | inactive
C[C@@H]1CN([C@H](C)CO)C(=O)c2cc(Br)cnc2O[C@@H]1CN(C)Cc1cncnc1 | inactive
COc1ccc(Cn2ccnc2SCC(=O)Nc2ccc3c(c2)OCO3)cc1 | inactive
